The record followed here is PubChem BioAssay.

Each structure is given as a SMILES string. Several values for one entry are separate records, joined by “and”; a condition that tells them apart may be missing. Identical values can stand only once. Activity calls are given as the source filed them. Unless noted, no stated cut-off is given here; in the data, active means parasite load remaining mostly below about 12% (no sharp cut-off); inactive means mostly above about 10%.

The viability is a read-out of living cells in per cent, often relative to untreated cells. The term inhibition denotes the change of the read-out against control, counted positive when it falls.

Assay [1] is described as follows: liver-stage malaria parasite growth inhibition, primary screen, cell-based, HepG2, luciferase luminescence, HepG2 viability (AID 624349).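 Further: 100% = mean of DMSO negative control wells on the same plate.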 The note with it: P. berghei liver stage in HepG2, luciferase luminescence, concentration not given here; parasite load remaining: stronger effect = lower value; viability: measured here: HepG2 viability without parasites.
A short description of assay [2]: stimulators of nuclear beta-catenin in C2C12, primary screen, imaging, WNT3A-conditioned medium, mouse C2C12, NPC library (AID 1117326; in the data active means nuclear beta-catenin stimulation mostly above about 4.2%, no sharp cut-off; inactive means mostly below about 10%). The note with it: stronger effect = higher value.
Assay [3] in a line: stimulators of insulin release from INS-1E, primary screen, cell-based, 5 mM glucose, NPC library (AID 1117329;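 active means compound raises insulin release from rat beta cells at 5 mM glucose, no numeric limit stated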). The note with it: rat INS-1E insulin secretion, at 10 µM, stronger effect = higher value.
Assay [4] can be described thus: growth inhibition of GSK3B-pretreated HCT116 cells – cell-based, CellTiter-Glo, 0.2 to 20 µM (AID 1117336;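 active means compounds lowering colon cancer cell viability after pretreatment blocking the GSK3B kinase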). The note with it: HCT116 viability after GSK3B inhibitor, at 20 µM, stronger effect = higher value. A general note: In ATP-based viability assays light output follows the ATP content of the culture.
Assay [5] can be described thus: inhibition of endothelial tube formation, primary screen, imaging, VEGF stimulated, CD31 staining, tube area, NPC library (AID 1117340;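 active means compound that reduces growth-factor-driven endothelial tube area in a mixed cell culture, no cutoff stated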). The following applies: VEGF-stimulated ADSC/ECFC co-culture, at 10 µM, stronger effect = higher value.
Assay [6] can be described thus: glucagon-like peptide 1 release enhancers, primary assay, NCI-H716 cell line, NPC library (AID 1117341;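 active means compound raises GLP1 secretion from the human gut endocrine cells, with no numeric limit stated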). The note with it: NCI-H716 cells, at 10 µM, stronger effect = higher value.
Assay [7] in a line: HCT116 colon cancer cell growth inhibition, primary screen, CellTiter-Glo luminescence, NPC library (AID 1117342;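 active means compounds that lower survival of HCT116 colon cancer cells in the luminescence readout, no numeric limit stated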). The note with it: at 20 µM (top of the series).
A short description of assay [8]: CellTiter-Glo luminescent readout of SW480 viability loss, NPC library primary (AID 1117343;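 active means compounds that lower viability of the colon cancer cells in the luminescence readout, with no numeric limit stated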). The following applies: CellTiter-Glo luminescence; at 20 µM (top of the series).
A short description of assay [9]: decreased DLD-1 cellular survival, CellTiter-Glo luminescent readout, NPC compound collection, primary HTS (AID 1117346;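 active means compounds that lower survival of DLD-1 colon cancer cells in the luminescence readout, no cutoff given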). The note with it: DLD-1 viability, CellTiter-Glo luminescence; at 20 µM (top of the series).
The target of assay [10] is 6-phosphogluconate dehydrogenase, decarboxylating (Homo sapiens) (UniProt P52209). As to the kind of experiment: 6PGD enzyme inhibitors, primary screen, biochemical, human, recombinant enzyme, NADPH absorbance (AID 1159550;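 active means at least 20% inhibition of 6-phosphogluconate dehydrogenase activity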). The note with it: recombinant 6PGD, NADPH absorbance 341 nm; at 10 µM; stronger effect = higher value.
Sequence of 6-phosphogluconate dehydrogenase, decarboxylating (Homo sapiens) (P52209 whole entry, looked up): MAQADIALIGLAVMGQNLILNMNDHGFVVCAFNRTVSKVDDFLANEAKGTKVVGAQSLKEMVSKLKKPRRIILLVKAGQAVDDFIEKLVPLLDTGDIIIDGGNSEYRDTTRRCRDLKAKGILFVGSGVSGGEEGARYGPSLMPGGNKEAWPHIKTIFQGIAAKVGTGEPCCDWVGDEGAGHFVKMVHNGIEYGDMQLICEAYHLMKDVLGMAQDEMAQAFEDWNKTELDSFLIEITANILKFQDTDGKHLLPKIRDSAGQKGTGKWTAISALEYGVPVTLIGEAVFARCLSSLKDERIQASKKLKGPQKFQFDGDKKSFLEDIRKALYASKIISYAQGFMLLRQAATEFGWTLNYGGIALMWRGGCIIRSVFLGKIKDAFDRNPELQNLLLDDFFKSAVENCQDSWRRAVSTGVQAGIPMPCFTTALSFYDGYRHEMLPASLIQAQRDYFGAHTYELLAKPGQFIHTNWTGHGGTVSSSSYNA

For `C=CCSCC1Nc2cc(Cl)c(S(N)(=O)=O)cc2S(=O)(=O)N1` (centres undefined), the parasite load remaining in assay [1] is 134% (inactive) and 105% (inactive) and 42.5% (inactive). The viability in assay [1] was 102% and 73.3% and 104%. Besides, the nuclear beta-catenin stimulation was 0.3% (inactive) in assay [2] (at 10 µM) and 0.6% in assay [2] (stimulation, at 2 µM). Further, in assay [3], the insulin secretion stimulation is -0.2% (inactive). Also, the viability decrease in assay [4] was -11% (inactive). Moreover, the tube area decrease in [5] is -0.7% (inactive). Further, the GLP1 secretion stimulation in assay [6] was 0.1% (inactive). The inhibition of viability in assay [7] is 3.27% (inactive). Besides, the results for the viability decrease (inhibition) in [8] and in assay [9] were -6.2% (inactive) and 1.8% (inactive), respectively. The inhibition in [10] is 5.8% (inactive).

Take `CC[C@]12CCCN3CCc4c(n(c5ccccc45)[C@@](O)(C(=O)OC)C1)[C@@H]32`: in [1], the parasite load remaining was 27.1% (inactive) and 109% (inactive). In assay [1], the viability was 48.5% and 87%. In addition, the nuclear beta-catenin stimulation in assay [2] (at 10 µM) is -2.1% (inactive); in assay [2] (stimulation, at 2 µM) it was -0.6%. The insulin secretion stimulation in [3] is -1.7% (inactive). In addition, in assay [4], the viability decrease was -2.5% (inactive). In addition, the tube area decrease in [5] is 25.6% (inactive). In [6], the GLP1 secretion stimulation is -2.6% (inactive). Further, in [7], the inhibition of viability is -43.9% (inactive). In addition, the viability decrease (inhibition) was 0.1% (inactive) in [8] and -31.5% (inactive) in [9]. The inhibition in [10] was -2.98% (inactive).

Consider `CC(=O)N(O)CCCCCNC(=O)CCC(=O)N(O)CCCCCNC(=O)CCC(=O)N(O)CCCCCN`, for which the parasite load remaining in assay [1] is 87.4% (inactive) and 82.1% (inactive) and 111% (inactive). Also, in [1], the viability is 104% and 70.2% and 87.4%. The nuclear beta-catenin stimulation in assay [2] (at 10 µM) was -0.3% (inactive); in [2] (stimulation, at 2 µM), -1.8%. In addition, the insulin secretion stimulation in assay [3] was 1.8% (inactive). The viability decrease in assay [4] was 56.1% (active). The tube area decrease in assay [5] was 83% (active). The GLP1 secretion stimulation in assay [6] was -3.6% (inactive). For the same compound, the inhibition of viability in assay [7] was 75.7% (active). Besides, the viability decrease (inhibition) in assay [8] was 21% (inactive); in assay [9], 31.5% (inactive). In assay [10], the inhibition was -4.7% (inactive).

In the case of `Nc1ccc(S(N)(=O)=O)cc1`, the parasite load remaining in assay [1] is 105% (inactive) and 77.1% (inactive) and 50.7% (inactive). In addition, in assay [1], the viability is 101% and 73.5% and 90.2%. The nuclear beta-catenin stimulation in [2] (at 10 µM) was 0.6% (inactive); in assay [2] (stimulation, at 2 µM), 0.5%. Moreover, in assay [3], the insulin secretion stimulation is -1.2% (inactive). The viability decrease in assay [4] is 3.9% (inactive). For the same compound, the tube area decrease in [5] is -8.1% (inactive). In addition, the GLP1 secretion stimulation in assay [6] was 2.3% (inactive). Moreover, the inhibition of viability in [7] is -0.4% (inactive). The viability decrease (inhibition) in [8] was 6.8% (inactive); in assay [9] it was 25.1% (inactive). Besides, in assay [10], the inhibition was 7.71% (inactive).

For `CCC(Cc1c(I)cc(I)c(N)c1I)C(=O)O` (centres undefined), in assay [1], the parasite load remaining was 85.1% (inactive) and 170% (inactive) and 66.3% (inactive). Also, the viability in assay [1] is 78.9% and 86.3% and 103%. Further, the nuclear beta-catenin stimulation is 1.2% (inactive) in assay [2] (at 10 µM) and -1.1% in assay [2] (stimulation, at 2 µM). Further, the insulin secretion stimulation in assay [3] was 0.8% (inactive). Further, the viability decrease in [4] was -70.8% (inactive). Also, in assay [5], the tube area decrease was 4% (inactive). The GLP1 secretion stimulation in [6] was 1.8% (inactive). In addition, the inhibition of viability in assay [7] is 7.7% (inactive). For the same compound, the viability decrease (inhibition) in assay [8] was 18.6% (inactive); in assay [9], -5.3% (inactive). Besides, the inhibition in [10] was -0.317% (inactive).

On to `CC(C(=O)O)c1ccc2c(c1)[nH]c1ccc(Cl)cc12` (centres undefined), for which the parasite load remaining in assay [1] is 138% (inactive) and 52% (inactive). The viability in assay [1] is 73.1% and 91.7%. The nuclear beta-catenin stimulation in assay [2] (at 10 µM) is -0.6% (inactive); in assay [2] (stimulation, at 2 µM) it was 1.1%. Also, the insulin secretion stimulation in assay [3] is 0.1% (inactive). Also, the viability decrease in assay [4] was 6.1% (inactive). For the same compound, the tube area decrease in assay [5] is 17.9% (inactive). Further, the GLP1 secretion stimulation in [6] is 4.6% (inactive). Moreover, the inhibition of viability in assay [7] was 1.67% (inactive). For the same compound, the results for the viability decrease (inhibition) in assay [8] and in assay [9] were 36% (inactive) and 14.1% (inactive), respectively. Moreover, the inhibition in assay [10] is -6.34% (inactive).

Turning to `O=C(O)CCC(=O)Nc1ccc(S(=O)(=O)Nc2nccs2)cc1`, the parasite load remaining in [1] was 92.2% (inactive) and 146% (inactive) and 21.3% (inactive). Also, the viability in [1] is 97.3% and 69.1% and 82.2%. For the same compound, the nuclear beta-catenin stimulation in [2] (at 10 µM) is -0.6% (inactive); in assay [2] (stimulation, at 2 µM) it was 0.6%. Moreover, the insulin secretion stimulation in assay [3] was -2.6% (inactive). Moreover, in assay [4], the viability decrease is -3.7% (inactive). Further, the tube area decrease in assay [5] was 21% (inactive). Also, the GLP1 secretion stimulation in assay [6] is -5.7% (inactive). The inhibition of viability in assay [7] is 2% (inactive). The viability decrease (inhibition) in [8] is 40.3% (inactive); in assay [9], 9.45% (inactive). In addition, the inhibition in assay [10] is -5.92% (inactive).

As for `CN1CCC(=C2c3ccccc3Sc3ccccc32)CC1`, the parasite load remaining in assay [1] is 16.9% (inactive) and 99.5% (inactive) and 91.2% (inactive). Also, the viability in [1] is 43.6% and 70.3% and 91.9%. Also, the nuclear beta-catenin stimulation in assay [2] (at 10 µM) is -0.1% (inactive); in assay [2] (stimulation, at 2 µM), 1.3%. In addition, in assay [3], the insulin secretion stimulation is 28.8% (active). For the same compound, the viability decrease in assay [4] was 77.2% (active). Besides, the tube area decrease in assay [5] was 51.9% (active). For the same compound, the GLP1 secretion stimulation in assay [6] was -3.3% (inactive). In addition, the inhibition of viability in [7] is 36.4% (inactive). Besides, the viability decrease (inhibition) in [8] is 80.2% (active); in [9], 23.6% (inactive). For the same compound, the inhibition in assay [10] was 13.2% (inactive).

Turning to `Oc1ccc(Cl)cc1Cc1cc(Cl)ccc1O`, in assay [1], the parasite load remaining is 11.8% (inactive). Besides, the viability in assay [1] is 65.1%. In addition, the nuclear beta-catenin stimulation was 10.6% (inactive) in assay [2] (at 10 µM) and 5.8% in assay [2] (stimulation, at 2 µM). The insulin secretion stimulation in [3] was -0.9% (inactive). The viability decrease in [4] is 100% (active). The tube area decrease in [5] is 109% (active). Also, the GLP1 secretion stimulation in assay [6] is 30.9% (active). In addition, the inhibition of viability in assay [7] is 102% (active). The viability decrease (inhibition) in [8] was -50.4% (active); in assay [9] it was 105% (active). Also, in assay [10], the inhibition is -8.92% (inactive).

On to `COC(=O)Nc1nc2ccc(S(=O)c3ccccc3)cc2[nH]1` (centres undefined), for which, in assay [1], the parasite load remaining is 162% (inactive) and 87.1% (inactive) and 49.8% (inactive). The viability in assay [1] was 85.8% and 93.1% and 68.5%. Also, the nuclear beta-catenin stimulation in [2] (at 10 µM) was 57.7% (active); in assay [2] (stimulation, at 2 µM), 58.1%. Also, the insulin secretion stimulation in assay [3] was -2.4% (inactive). In addition, the viability decrease in assay [4] is 93.5% (active). Further, the tube area decrease in assay [5] was 110% (active). The GLP1 secretion stimulation in assay [6] was 8% (inactive). Moreover, the inhibition of viability in [7] was 92.2% (active). For the same compound, the viability decrease (inhibition) in assay [8] was 96% (active); in assay [9], 88% (active). Besides, in assay [10], the inhibition was 17.4% (inactive).

With `CCN(CC)CCNC(=O)c1cc(Br)c(N)cc1OC`, the parasite load remaining in [1] is 69.3% (inactive) and 155% (inactive). In addition, the viability in [1] was 93.9% and 89.2%. Also, the nuclear beta-catenin stimulation was 3.8% (inactive) in assay [2] (at 10 µM) and -1% in [2] (stimulation, at 2 µM). Also, in assay [3], the insulin secretion stimulation was -0.6% (inactive). Also, the viability decrease in [4] was -24.9% (inactive). The tube area decrease in [5] is 15.9% (inactive). In assay [6], the GLP1 secretion stimulation was 0.5% (inactive). For the same compound, the inhibition of viability in assay [7] is -0.17% (inactive). Also, the viability decrease (inhibition) is -9.9% (inactive) in [8] and -34.1% (inactive) in assay [9]. Also, in [10], the inhibition is 12.4% (inactive).

With `Nc1cc(-c2ccncc2)c[nH]c1=O`, the parasite load remaining in assay [1] is 103% (inactive). For the same compound, in [1], the viability was 98.5%. The nuclear beta-catenin stimulation was 0.5% (inactive) in [2] (at 10 µM) and 1.7% in assay [2] (stimulation, at 2 µM). In assay [3], the insulin secretion stimulation is 0.4% (inactive). Moreover, the viability decrease in assay [4] was -33.1% (inactive). Further, in assay [5], the tube area decrease is -25.6% (inactive). Also, in assay [6], the GLP1 secretion stimulation is 0% (inactive). Further, the inhibition of viability in [7] is -3.67% (inactive). Besides, the figures for the viability decrease (inhibition) in assay [8] and in assay [9] were 15% (inactive) and -7.5% (inactive), respectively. Moreover, in [10], the inhibition is -7.06% (inactive).
